Dicer inh = inhibitors of Dicer pre-microRNA processing, primary screen, biochemical, cat-ELCCA, chemiluminescence; Endoribonuclease Dicer (Homo sapiens), Q9UPY3; cat-ELCCA pre-miR-21 Dicer processing; stronger effect = higher value; z-score at 25 µM; 47,000 compounds, 6% hits; in the data active = z-score above about 3, passing the limit was not always enough;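 also: higher signal means more uncleaved substrate so more Dicer inhibition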
A number is an active result; i = inactive. The entries come from a sample that favours hits as a whole.

SMILES	Dicer inh
S=C(Nc1ccc(C2CCCCC2)cc1)N1CCSCC1	i
Cn1c(=O)c2c(nc(N3CCOCC3)n2Cc2ccc(Cl)cc2)n(C)c1=O	i
CC(C)(C)c1ccc(-c2nc(NC(=O)CSc3nnc4ccccn34)ns2)cc1	3.05
Cc1c2c(=O)n(-c3ccccc3)[nH]c2cc(=O)n1CCc1c[nH]c2ccccc12	3
CN1C/C(=C\c2ccccc2)C(=O)/C(=C/c2ccccc2)C1	i
Cc1ccc2ccc(C(Nc3ccccn3)c3ccc(Br)cc3)c(O)c2n1 (stereo not given)	5.69
COc1cccc2c1OC(c1ccncc1)N1N=C(c3cc(Cl)ccc3O)CC21 (stereo not given)	i
CCCCCCCNC1CC(=O)N(c2ccc(Cl)cc2)C1=O (stereo not given)	i
N#Cc1nc(-c2ccccc2OC(F)(F)F)oc1N	i
O=c1[nH]nc(-c2cc(Cl)cc(Cl)c2)c2ccccc12	i
CCN(CC)CC(=O)Nc1c(C#N)cnn1-c1ccccc1	4.7
CCOC(=O)C1CCN(c2ccccc2CN(Cc2ccccc2)S(=O)(=O)c2ccc(Cl)cc2)CC1	i
COc1cc2c(cc1OC)C(C)N(C(=S)Nc1cc(OC)c(OC)c(OC)c1)CC2 (stereo not given)	i
CCN(CC)C(=O)n1cnc2cc(C)c(C)cc21	i
O=C(Oc1ccc2occ([N+](=O)[O-])c2c1)c1ccc(C(F)(F)F)cc1	4.68
Cn1c2c(c3ccccc31)/C(=N/OC(=O)c1cccc(C(F)(F)F)c1)CCC2	i
COCCCN1C(=O)C(=O)/C(=C(/O)c2ccc(C)cc2)C1c1cc(OC)ccc1OC (stereo not given)	i
Nc1ncnc2c1ncn2CCN1CCCCC1	i
O=C1c2cccc3cccc(c23)C(=O)C1c1ccccc1	i
CC1(C)CC(=O)C2=C(C1)Nc1ccccc1NC2c1cccc(Cl)c1 (stereo not given)	i
CCc1ccc(C2Nc3cccc4cccc(c34)N2)cc1	i
COC(=O)c1c(NC(=O)c2cc(OC)cc(OC)c2)sc2c1CCC2	i
Cn1ncc2c(NN3C(=O)CCC3=O)ncnc21	i
COc1ccc(-n2c(-c3cc(-c4ccccc4)sc3N)n[nH]c2=S)cc1	5.42
CCOc1ccc(-c2nc3cc(N)ccc3o2)cc1	i
SMILES	Dicer inh
CC1(C)CC(=O)C2=C(C1)Nc1nc(-c3cccc(Cl)c3)nn1C2c1ccc2c(c1)OCO2 (stereo not given)	i
Cc1c(O)nc(SCC(=O)N2CCc3ccccc32)n(-c2ccccc2)c1=O	i
O=C(Cn1cc(C(=O)C2CCCCC2)c2ccccc21)NC1CCCCC1	i
C=CCn1c(NCc2ccccc2O)nc2ccccc21	i
CCOc1cc(CNCCSc2nnnn2C)ccc1OC	i
O=[N+]([O-])c1ccc(N/N=C2\CCSc3ccc(Cl)cc32)cc1	i
COc1ccccc1C1CCN(S(=O)(=O)c2ccc(C)cc2)CC1	i
CCCCCc1ccc(C(=O)NCc2cccs2)cc1	i
COC(=O)C1=C(C)NC2=C(C(=O)CCC2)C1c1ccc(C(=O)OC)cc1 (stereo not given)	i
O=C(O)c1ncc(C(F)(F)F)cc1Cl	i
COc1cc(C2C(C(=O)OCc3ccccc3)=C(C)NC3=C2C(=O)CC(C)(C)C3)ccc1OC(C)=O (stereo not given)	i
Cc1ccc(Cl)c(NC2=CC(=O)CC(C)(C)C2)c1	i
C=C(C)Cn1c(SCCC)nc2sc3c(c2c1=O)CC(C)(C)OC3	i
COc1cccc(OC)c1NC(=O)NC(=O)c1c(OC)c(Br)cc([N+](=O)[O-])c1OC	i
CN(C)/C=C1\SC(=O)N(c2ccccc2)C1=O	i
COc1ccc(NS(=O)(=O)c2ccc(N)cc2)cc1	i
Cc1ccc2oc(C(=O)O)cc(=O)c2c1	i
c1ccc2c(C3Nc4cccc5cccc(c45)N3)cccc2c1	4.37
O=C(OCc1ccc(Cl)cc1)c1cnc(Sc2ccc(Cl)cc2)nc1C(F)(F)F	i
COc1ccc(Oc2coc3cc(OCc4ccccc4)ccc3c2=O)cc1	i
Cc1ccc(OCCSc2n[nH]c3nc4ccccc4n23)cc1	6.2
COc1ccccc1NS(=O)(=O)c1ccc(Cl)s1	i
O=C(CSc1ncn[nH]1)N1CCc2ccccc21	i
O=C(c1cnn2c1NC(c1ccccc1)CC2C(F)(F)F)N1CCOCC1 (stereo not given)	i
CCOC(=O)C1=C(c2ccccc2)Nc2ncnn2C1c1cccc(Br)c1 (stereo not given)	3.2
SMILES	Dicer inh
COC(=O)CNC(=O)c1cccnc1Sc1ccc(C)cc1	i
Cc1[nH]nc2c1C1=C(C(=O)CC(C)(C)C1)C(c1ccc(N(C)C)cc1)N2 (stereo not given)	i
CN(C)c1ccc(-c2nnc(-c3ccccc3)o2)cc1	4.2
CN(C)c1ccc(/C=C/c2nc3n(n2)C=COc2ccccc2-3)cc1	6.1
Cc1nc2ccc(F)cc2c2c1CCN2c1ccccc1	i
Cc1cccc(NCN2C(=O)CCC2=O)n1	i
Cc1cc2ncc(-c3ccnc(SCC(=O)c4ccc(Cl)cc4)n3)c(C)n2n1	i
CS(=O)(=O)c1sc(NC(=O)Nc2ccc(Cl)cc2)c2c1C=CCC2	3.33
Cc1nc(Nc2ncc3c(n2)CC(C)CC3=O)nc2ccccc12 (stereo not given)	i
COc1nc2c(c(-c3c(F)cccc3Cl)c1C#N)Cc1ccccc1-2	i
COc1cccc(Nc2nc(Cl)nc(Nc3cccc(OC)c3)n2)c1	i
CCC(C)OC(=O)C(C)Oc1ccc2c(=O)c(-c3ccc(Cl)cc3)coc2c1 (stereo not given)	i
Cc1c(CNC(=O)c2cnn3c2NC(c2ccc(Br)cc2)CC3C(F)(F)F)cnn1C (stereo not given)	i
NC(=O)c1sc(-c2ccc(Cl)cc2)cc1NS(=O)(=O)c1cc(C(F)(F)F)cc(C(F)(F)F)c1	3.7
C=CCn1c2ccccc2c2nnc(SCC(=O)Nc3c(C)n(C)n(-c4ccccc4)c3=O)nc21	i
Cc1ccnc(SCC(=O)n2c(C)c(C)c3ccccc32)n1	3.5
COc1ccc(C2C(C(=O)OC(C)C)=C(C)NC3=C2C(=O)CC(C)(C)C3)cc1Br (stereo not given)	i
CCCCCCOc1ccc(C2C3=C(CC(C)(C)CC3=O)Nc3[nH]c(=O)[nH]c(=O)c32)cc1OC (stereo not given)	i
Cc1onc(-c2c(Cl)cccc2Cl)c1NC(=O)NC(C)C	i
CCC(=O)Oc1cc(C)c2sc3ccccc3c(=O)c2c1	4.4
O=C(O)CCCCCN1C(=O)c2cccc3cccc(c23)C1=O	i
CC1=C(C(=O)OCCOc2ccccc2)C(c2cccs2)C2=C(CC(c3cccs3)CC2=O)N1 (stereo not given)	i
Cn1c(=O)c2c(ncn2CC(O)CN2CCOCC2)n(C)c1=O (stereo not given)	i
O=C1/C(=C\c2ccccc2Cl)C(c2ccccc2)Oc2ccccc21 (stereo not given)	i
O=S(=O)(Nc1ccccc1N1CCOCC1)c1ccc(S(=O)(=O)c2ccccc2)s1	i
SMILES	Dicer inh
CCc1c(C)nc(N2CCN(Cc3ccc4c(c3)OCO4)CC2)[nH]c1=O	3.9
CCOC(=O)c1sc(N2C(=O)C(O)=C(C(=O)c3ccco3)C2c2ccc(OC)cc2)nc1C (stereo not given)	i
CCOC(=O)C1=C(C)Nc2nnnn2C1c1ccc(OC)c(OC)c1 (stereo not given)	i
C=CCSc1nc(N)c(C(c2ccc(Cl)cc2Cl)c2c(N)nc(SCC=C)[nH]c2=O)c(=O)[nH]1	i
CCOC(=O)c1nnc2c(-c3ccc(Br)cc3)c(C)nn2c1C	i
N#Cc1c(-c2cccs2)oc(N)c1-c1ccc(Cl)cc1Cl	i
CCOC(=O)c1c(NC(=O)CC)sc2c1CCC2	i
Nc1cc(=O)[nH]c2nnc(SCCc3ccccc3)n12	4.07

From PubChem
